These results are taken from ChEMBL document CHEMBL1157539, “Thousands of chemical starting points for antimalarial lead identification” (Nature, 2010).

This assay has as its system HepG2. As to the kind of experiment: GSK_TCMDC: Percent inhibition of human HepG2 cell line. Test compounds present at 10uM. The assay is classed as functional.
As a reminder, the Inhibition is the percentage by which the read-out fell short of the control. As to `COc1ccc2c(N/N=C/c3cccc([N+](=O)[O-])c3)cc(C)nc2c1`, the Inhibition was determined as 18%.
Then `COc1ccc2c(c1)ncn2-c1cc(OCc2ccncc2Br)c(C(N)=O)s1`, with 14%; and `Cc1cc(=NN=Cc2ccccc2)c2cc(C(F)(F)F)ccc2[nH]1`, with 30%.
Next, `O=C(Nc1ccc(Cl)cc1)c1ccc(CN2CCCN(Cc3ccc(F)cc3)CC2)cc1.O=C(O)C(F)(F)F`: 48%.
Then `Nc1cccc(CNCc2ccc(-c3cccc(-c4nc5cc(C(F)(F)F)ccc5[nH]4)c3)cc2)c1.O=C(O)C(F)(F)F`, with 60%.
